Results on 40 molecules are retold here after ChEMBL document CHEMBL3433997, “St. Jude Leishmania screening dataset” (2016).

Structures are written as SMILES. Where “and” joins values, the source holds several entries; their conditions need not be identical. Equal entries are not always repeated.

Chain of Solute carrier family 2, facilitated glucose transporter member 1 (Homo sapiens) (P11166 whole entry): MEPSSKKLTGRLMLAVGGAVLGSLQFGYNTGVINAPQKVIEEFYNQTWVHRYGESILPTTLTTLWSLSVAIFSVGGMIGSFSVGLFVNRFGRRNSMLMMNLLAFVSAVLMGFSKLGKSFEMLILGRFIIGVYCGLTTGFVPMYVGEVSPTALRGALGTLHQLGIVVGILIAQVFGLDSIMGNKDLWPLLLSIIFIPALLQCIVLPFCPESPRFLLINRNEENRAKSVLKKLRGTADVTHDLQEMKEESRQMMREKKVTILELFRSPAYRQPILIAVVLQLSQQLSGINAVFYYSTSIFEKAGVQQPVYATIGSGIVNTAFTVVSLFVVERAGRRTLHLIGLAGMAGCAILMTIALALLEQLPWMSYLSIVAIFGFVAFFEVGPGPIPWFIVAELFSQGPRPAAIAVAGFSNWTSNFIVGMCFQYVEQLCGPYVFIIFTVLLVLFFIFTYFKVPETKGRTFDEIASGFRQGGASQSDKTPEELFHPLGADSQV

One experiment concerns the target Solute carrier family 2, facilitated glucose transporter member 1 (Homo sapiens) (UniProt P11166). In words: ST_JUDE_LEISH: Cytotoxicity at 2uM final concentration against transgenic Leishmania Mexicana promastigotes LmGLUT1 that are glucose transport deficient and complemented with the human glucose transporter GLUT1. Activity is measured by DNA content using SYBR green in vitro. Type of experiment: functional.
In general, inhibition refers to the relative decrease from the control value, in per cent. Regarding `CC(C)CNCc1ccc(-c2ccc(CN(C(=O)NCCc3ccccc3)C3CCN(Cc4ccccc4)CC3)cc2)cc1`, the inhibition worked out at 71.6%.

Turning to `CC(=O)Nc1ccc(OCCCCCOc2ccc(NC(C)=O)cc2Cl)c(Cl)c1`, the inhibition turned out to be 1.91%.

With `COCc1nc(-c2ccccc2)nc(N2CCN(C(=O)NC(C)C)CC2)c1Cc1ccccc1F`, the inhibition came to 8.3%.

As to `CCCSc1nc2c(c(=O)n1CCc1ccccc1)C1(CCCC1)Cc1ccccc1-2`, the inhibition was -1.58%.

For the molecule `N=c1c2nc(-c3c(F)cccc3Cl)[nH]c(=O)c2[nH]c(=O)n1-c1ccccc1`, the inhibition stood at 2.91%.

As to `COCCNCc1ccc(-c2ccc(CNC3CCN(Cc4ccccc4)CC3)cc2)cc1`, the inhibition turned out to be 0.78%.

Regarding `CS(=O)(=O)Nc1ccc(OCCCCCCOc2ccc(NS(C)(=O)=O)cc2)cc1`, the inhibition came to 1.48%.

In the case of `COc1cc(NC(=O)/C=C/c2ccccc2OC(F)(F)F)cc(OCCN2CCN(CCN3CCOCC3)CC2)c1`, the inhibition stood at 3.4%.

For the molecule `Cc1cc(Nc2ccc3ccccc3c2)n2ncnc2n1`, the inhibition is -0.63%.

On to `O=C(Nc1cccc(-c2cccc(-c3nc4ccccc4[nH]3)c2)c1)NC1CC1c1ccccc1` (stereo not given), for which the inhibition is 6.53% and 2.58%.

`CC(=O)Nc1ccc(OCCCCN(Cc2ccccc2C(F)(F)F)c2ccc(C#N)c(C(F)(F)F)c2)c(Cl)c1`: the inhibition amounted to 4.39%.

As to `CC(C)Nc1nc(NCCc2c[nH]cn2)nc(NCc2ccc(Cl)c(Cl)c2)n1`, the inhibition was 3.82%.

Consider `O=C(/C=C/c1ccc(Cl)c(Cl)c1)NC1CCC(CN2CCC(c3c[nH]c4ccncc34)CC2)CC1` (stereo not given), for which the inhibition amounted to 0.22%.

On to `CNCCNCc1ccc(-c2ccc(-c3nc4cccc(C)c4[nH]3)s2)cc1`, for which the inhibition was 2.93%.

For the molecule `COc1ccc2c(c1)nc(CNC(=N)N)n2Cc1ccc(Cl)cc1`, the inhibition came to 1.63%.

For `c1ccc(COc2ccc(Nc3ncnc4ccc(-c5ccc(CN6CCSCC6)o5)cc34)cc2)cc1`, the inhibition amounted to 10.9%.

For `COc1ccc(Br)cc1/C=C/C(=O)Nc1cccc(C2CCN(C)CC2)c1`, the inhibition was 3.43%.

For the molecule `O=c1ccc2ccc(F)c3c2n1CC3CN1CCC(NCc2ccc(-c3cccc(Cl)c3)nc2)CC1` (stereo not given), the inhibition was determined as 26.2%.

In the case of `Cc1nc(N)nc(N)c1CCCOc1cccc(Cl)c1`, the inhibition came out at 7.39%.

For `Cc1nc2nc(N)nc(N)c2c(C)c1Cc1ccccc1Br`, the inhibition amounted to 7.5%.

As for `CN(Cc1ccccc1)C(=O)CCNS(=O)(=O)c1cc(Br)cnc1N`, the inhibition was 2.6%.

In the case of `Cc1nc(C)c(CC(=O)Nc2ccc(-c3cccc(-c4nc5cccc(C)c5[nH]4)c3)cc2)s1`, the inhibition turned out to be 2.82%.

`Oc1ccc(CCNc2nc(NCc3ccccc3-c3ccc(C(F)(F)F)cc3)nc(N3CCCNCC3)n2)cc1`: the inhibition turned out to be 4.27%.

On to `COc1cc2nc(NCCc3ccccc3)nc(NCc3ccc(C#N)cc3)c2cc1OC`, for which the inhibition is 3.59%.

As for `Cc1[nH]cc(Br)c(=O)c1-c1ccc(Oc2ccccc2)cc1`, the inhibition turned out to be 2.07%.

In the case of `c1ccc(C(c2ccccc2)N2CCN(C(c3cccnc3)c3nnnn3C3CCCC3)CC2)cc1` (stereo not given), the inhibition was found to be 4.64%.

As for `FC(F)(F)c1ccc2[nH]ccc(=NN=CC=Cc3ccccc3)c2c1`, the inhibition was found to be 0.22%.

Turning to `CC1CCN(C(=O)[C@H](Cc2c[nH]c3ccccc23)NS(=O)(=O)c2ccc(Cl)cc2)CC1`, the inhibition turned out to be 1.32%.

On to `COc1ccc(NC(=O)/C=C/c2ccccc2Cl)cc1OCCN1CCC(N2CCCCC2)CC1`, for which the inhibition amounted to 7.74%.

As for `CON=C1CCC(Cn2ccnc2)(c2ccc(Cl)cc2Cl)CC1` (stereo not given), the inhibition came out at 7.4%.

On to `Cc1ccc(C(C)C)cc1CON1C(=N)N=C(N)NC1(C)C`, for which the inhibition was 11.2%.

Regarding `O=c1ccc2ccc(F)c3c2n1CC3CN1CCC(NCc2cccc(-c3cccs3)c2)CC1` (stereo not given), the inhibition amounted to 6.55%.

For the molecule `CCc1ccc(CN(CCCOc2cccc(CC(=O)NCc3c[nH]cn3)c2)Cc2ccc(-n3ccnc3)cc2)cc1`, the inhibition turned out to be 2.55%.

For the molecule `CC(C)Cn1c(Sc2ccc(C#N)c([N+](=O)[O-])c2)nnc1-c1ccccc1`, the inhibition was found to be 6.46%.

With `N=C(N)Nc1nc(-c2cccc(NC(=O)NCc3cccc4ccccc34)c2)cs1`, the inhibition worked out at 1.1%.

Turning to `Cc1ccc(N2C(N)=NC(N)=NC2(C)C)cc1Cl`, the inhibition stood at 11.4%.

As to `O=C(Nc1ccc(C(F)(F)F)cc1)NC1CCN(c2ccnc3cc(Cl)ccc23)CC1`, the inhibition was determined as 6.47%.

Turning to `CN(c1ccc2c(c1)nc(NC(=O)C1(c3cc(F)ccc3F)CC1)n2C)c1ccnc(Nc2cccc(CS(C)(=O)=O)c2)n1`, the inhibition is -0.91%.

Take `CCNc1cc(C(=O)N[C@@H](Cc2ccccc2)[C@H](O)CN[C@@H]2CCc3ccccc32)cc(N2CCCC2=O)c1`: the inhibition was determined as 10.5%.

On to `Cc1ccc(C(NC(=O)c2ccccc2)c2ccc3cccnc3c2O)cc1` (stereo not given), for which the inhibition was found to be 4.29%.

Another experiment concerns the target Hexose transporter 1 (Plasmodium falciparum) (UniProt O97467). As to the kind of experiment: ST_JUDE_LEISH: Cytotoxicity at 2uM final concentration against transgenic Leishmania Mexicana promastigotes LmPfHT that are glucose transport deficient and complemented with the Plasmodium falciparum hexose transporter. Activity is measured by DNA content using SYBR green in vitro. Type of experiment: functional.
For the molecule `CC(C)CNCc1ccc(-c2ccc(CN(C(=O)NCCc3ccccc3)C3CCN(Cc4ccccc4)CC3)cc2)cc1`, the inhibition was 53.7%.

Turning to `CC(=O)Nc1ccc(OCCCCCOc2ccc(NC(C)=O)cc2Cl)c(Cl)c1`, the inhibition came out at 1.52%.

In the case of `COCc1nc(-c2ccccc2)nc(N2CCN(C(=O)NC(C)C)CC2)c1Cc1ccccc1F`, the inhibition amounted to 6.85%.

Regarding `CCCSc1nc2c(c(=O)n1CCc1ccccc1)C1(CCCC1)Cc1ccccc1-2`, the inhibition was found to be 1.38%.

Take `N=c1c2nc(-c3c(F)cccc3Cl)[nH]c(=O)c2[nH]c(=O)n1-c1ccccc1`: the inhibition was 11.5%.

For the molecule `COCCNCc1ccc(-c2ccc(CNC3CCN(Cc4ccccc4)CC3)cc2)cc1`, the inhibition amounted to 2.82%.

As to `CS(=O)(=O)Nc1ccc(OCCCCCCOc2ccc(NS(C)(=O)=O)cc2)cc1`, the inhibition came to 3.08%.

In the case of `COc1cc(NC(=O)/C=C/c2ccccc2OC(F)(F)F)cc(OCCN2CCN(CCN3CCOCC3)CC2)c1`, the inhibition worked out at 3.05%.

Turning to `Cc1cc(Nc2ccc3ccccc3c2)n2ncnc2n1`, the inhibition was -3.58%.

`O=C(Nc1cccc(-c2cccc(-c3nc4ccccc4[nH]3)c2)c1)NC1CC1c1ccccc1` (stereo not given): the inhibition was 5.02% and 2.99%.

As to `CC(=O)Nc1ccc(OCCCCN(Cc2ccccc2C(F)(F)F)c2ccc(C#N)c(C(F)(F)F)c2)c(Cl)c1`, the inhibition came out at 4.65%.

Regarding `CC(C)Nc1nc(NCCc2c[nH]cn2)nc(NCc2ccc(Cl)c(Cl)c2)n1`, the inhibition is 0.13%.

Turning to `O=C(/C=C/c1ccc(Cl)c(Cl)c1)NC1CCC(CN2CCC(c3c[nH]c4ccncc34)CC2)CC1` (stereo not given), the inhibition worked out at 0.56%.

Turning to `CNCCNCc1ccc(-c2ccc(-c3nc4cccc(C)c4[nH]3)s2)cc1`, the inhibition was 2.48%.

In the case of `COc1ccc2c(c1)nc(CNC(=N)N)n2Cc1ccc(Cl)cc1`, the inhibition is 1.08%.

As to `c1ccc(COc2ccc(Nc3ncnc4ccc(-c5ccc(CN6CCSCC6)o5)cc34)cc2)cc1`, the inhibition is 7.33%.

In the case of `COc1ccc(Br)cc1/C=C/C(=O)Nc1cccc(C2CCN(C)CC2)c1`, the inhibition is 0.87%.

Regarding `O=c1ccc2ccc(F)c3c2n1CC3CN1CCC(NCc2ccc(-c3cccc(Cl)c3)nc2)CC1` (stereo not given), the inhibition stood at 21.3%.

In the case of `Cc1nc(N)nc(N)c1CCCOc1cccc(Cl)c1`, the inhibition came to 7.51%.

Take `Cc1nc2nc(N)nc(N)c2c(C)c1Cc1ccccc1Br`: the inhibition was 14.9%.

Consider `CN(Cc1ccccc1)C(=O)CCNS(=O)(=O)c1cc(Br)cnc1N`, for which the inhibition came to 3.87%.

In the case of `Cc1nc(C)c(CC(=O)Nc2ccc(-c3cccc(-c4nc5cccc(C)c5[nH]4)c3)cc2)s1`, the inhibition was found to be 2.89%.

`Oc1ccc(CCNc2nc(NCc3ccccc3-c3ccc(C(F)(F)F)cc3)nc(N3CCCNCC3)n2)cc1`: the inhibition stood at 2.99%.

With `COc1cc2nc(NCCc3ccccc3)nc(NCc3ccc(C#N)cc3)c2cc1OC`, the inhibition was 6.39%.

Take `Cc1[nH]cc(Br)c(=O)c1-c1ccc(Oc2ccccc2)cc1`: the inhibition was determined as 2.3%.

As to `c1ccc(C(c2ccccc2)N2CCN(C(c3cccnc3)c3nnnn3C3CCCC3)CC2)cc1` (stereo not given), the inhibition was -0.82%.

Take `FC(F)(F)c1ccc2[nH]ccc(=NN=CC=Cc3ccccc3)c2c1`: the inhibition came out at 0.25%.

With `CC1CCN(C(=O)[C@H](Cc2c[nH]c3ccccc23)NS(=O)(=O)c2ccc(Cl)cc2)CC1`, the inhibition is 2.42%.

Turning to `COc1ccc(NC(=O)/C=C/c2ccccc2Cl)cc1OCCN1CCC(N2CCCCC2)CC1`, the inhibition came to 7.17%.

As to `CON=C1CCC(Cn2ccnc2)(c2ccc(Cl)cc2Cl)CC1` (stereo not given), the inhibition worked out at 2.3%.

For the molecule `Cc1ccc(C(C)C)cc1CON1C(=N)N=C(N)NC1(C)C`, the inhibition amounted to 10.7%.

In the case of `O=c1ccc2ccc(F)c3c2n1CC3CN1CCC(NCc2cccc(-c3cccs3)c2)CC1` (stereo not given), the inhibition turned out to be 8.34%.

As to `CCc1ccc(CN(CCCOc2cccc(CC(=O)NCc3c[nH]cn3)c2)Cc2ccc(-n3ccnc3)cc2)cc1`, the inhibition was 2.84%.

In the case of `CC(C)Cn1c(Sc2ccc(C#N)c([N+](=O)[O-])c2)nnc1-c1ccccc1`, the inhibition was 6.58%.

Regarding `N=C(N)Nc1nc(-c2cccc(NC(=O)NCc3cccc4ccccc34)c2)cs1`, the inhibition is -0.38%.

For `Cc1ccc(N2C(N)=NC(N)=NC2(C)C)cc1Cl`, the inhibition was found to be 8.8%.

Regarding `O=C(Nc1ccc(C(F)(F)F)cc1)NC1CCN(c2ccnc3cc(Cl)ccc23)CC1`, the inhibition amounted to 6.26%.

Regarding `CN(c1ccc2c(c1)nc(NC(=O)C1(c3cc(F)ccc3F)CC1)n2C)c1ccnc(Nc2cccc(CS(C)(=O)=O)c2)n1`, the inhibition came to 0.33%.

Take `CCNc1cc(C(=O)N[C@@H](Cc2ccccc2)[C@H](O)CN[C@@H]2CCc3ccccc32)cc(N2CCCC2=O)c1`: the inhibition came to 2.63%.

Regarding `Cc1ccc(C(NC(=O)c2ccccc2)c2ccc3cccnc3c2O)cc1` (stereo not given), the inhibition is 6.5%.
